From PubChem BioAssay
Only some compounds are listed: those with a hit (about 7.8% of all), similar ones and a draw of the others.
Vaccinia Venus – vaccinia inhibition (Venus reporter); Vaccinia virus Venus reporter expression, fluorescence; Potency, µM (highest dose often 36.5 µM), most hits filed as inhibitors; 0.46% of 330,000 active; AID 720580; calls by dose curve; tested in A549 cells; further: nearly all actives have a fitted effect of over 30% in size
HCMV antiviral – human cytomegalovirus inhibition | HFF cells, HCMV-luciferase reporter, 72 h; hits give low values | activity change, negative = inhibition, % at 57.5 µM | 4.5% of 410,000 active | AID 1259415; in the data active means activity change below about -60%; inconclusive means no clear call, values can overlap the other calls; inactive means above about -39%
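Luciferase read-out from HCMV-luciferase-infected HFFs (MOI 1 PFU/cell) 72 h post infection at 37C; compounds added after 16 h cell attachment; activity normalized between buffer-only basal and Salinomycin (10uM) inhibitor controls.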
Marburg entry inh – Marburg virus entry inhibition; Marburg virus pseudotyped entry inhibition, cell reporter; Potency, µM (top dose mostly 37.8 µM), usual class: inhibitors; 1.8% of 300,000 active; calls by dose curve; tested in HEK293 cells
VACV mCherry inh – inhibitors of vaccinia virus infection (mCherry reporter signal); AID 720579; 0.63% of 310,000 active; Potency, µM (titrated, usually from 36.5 µM), usual class: inhibitors; Vaccinia virus mCherry reporter infection, fluorescence; calls by dose curve; tested in A549 cells; further: nearly all actives have a fitted effect of over 35% in size
HCV inh – blocks hepatitis C virus; Potency, µM (series often up to 41.8 µM), actives largely listed as inhibitors; AID 651820; Huh7.5.1 HCVcc-Cre infection, luciferase reporter, 44 h; 3.4% of 340,000 active; active means well fitted inhibition curve with a large enough effect; inconclusive means small, poorly fitted or top-dose-only effect, or another doubt; inactive means no such curve, though single readings can be large or run the other way
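Infectious HCVcc-Cre (~0.5 moi) was added to cells just after compound, with cells seeded 4 h earlier at 1,000 per well. Luciferase activity after 44 h culture reported infection; substrate was incubated 15 min at room temperature before reading.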
Lassa entry inh – Lassa virus entry inhibition. Lassa virus pseudotype entry inhibition, cell reporter. Potency, µM (top dose mostly 37.9 µM), usual class: inhibitors. 1.2% of 300,000 active. AID 540256; calls by dose curve; tested in HEK293 cells; further: nearly all actives have a fitted effect of over 50% in size
Numbers stand for hits; ! = not active in a repeat; [ ] = dose if it differs, or a comment.

What do the screens show for `O=C(NCCc1c[nH]c2ccccc12)Nc1ccccc1C(F)(F)F`?
Vaccinia Venus: inactive; HCMV antiviral: inactive; Marburg entry inh: inactive; VACV mCherry inh: inactive; Lassa entry inh: inconclusive

What do the screens show for `CN(C)C(CNC(=O)c1cccc(S(=O)(=O)N2CCN(c3ccccc3)CC2)c1)c1ccccc1` (centres undefined)?
HCMV antiviral: inactive; HCV inh: 13µM

Results for CC1=Nc2cc(C(=O)NCc3ccco3)ccc2Sc2ccc(C)cc21 ?
Vaccinia Venus: inconclusive; HCMV antiviral: -92; Marburg entry inh: inactive; VACV mCherry inh: inconclusive; HCV inh: inconclusive; Lassa entry inh: inconclusive

How did Cc1ccc([C@H]2N[C@]3(CCCN(Cc4ccc(C(F)(F)F)cc4)C3=O)[C@H]3C(=O)N(C)C(=O)[C@@H]23)cc1 do in these assays?
Vaccinia Venus: inactive; HCMV antiviral: inactive; VACV mCherry inh: inactive

How did CCC(CC)C(=O)Nc1ccc(S(=O)(=O)N2CCC(c3nc4ccccc4s3)CC2)cc1 do in these assays?
Vaccinia Venus: inactive; HCMV antiviral: inactive; Marburg entry inh: inactive; VACV mCherry inh: inactive; Lassa entry inh: inactive

How did CC(C)Oc1ccc(CN2CCc3nc(Nc4ccc5c(c4)OCCO5)ncc3C2)cc1 do in these assays?
Vaccinia Venus: inactive; HCMV antiviral: inconclusive; VACV mCherry inh: inactive; Lassa entry inh: inactive

What do the screens show for `Cc1cccc(N(C(=O)C(F)(F)F)C(C(=O)NC2CCCCC2)c2cccs2)c1` (centres undefined)?
Vaccinia Venus: inactive; HCMV antiviral: inactive; Marburg entry inh: inconclusive; VACV mCherry inh: inactive; HCV inh: inactive; Lassa entry inh: inactive

How did Cc1cccc2nc(-c3cccnc3)c(Nc3ccc(C(C)C)cc3)n12 do in these assays?
Vaccinia Venus: inconclusive; HCMV antiviral: -83.0; Marburg entry inh: inconclusive; VACV mCherry inh: inconclusive; Lassa entry inh: inconclusive

How did Cc1ccccc1-c1ccc(CN2CCc3nnc(CNC(=O)c4ccccn4)n3CC2)cc1 do in these assays?
Vaccinia Venus: inactive; VACV mCherry inh: inactive

What do the screens show for `Cc1ccc(S(=O)(=O)Nc2c(C)n(C)n(-c3ccccc3)c2=O)cc1`?
Vaccinia Venus: inactive; HCMV antiviral: -98!; Marburg entry inh: inactive; VACV mCherry inh: inactive; HCV inh: inactive; Lassa entry inh: inconclusive

How did CC(C)(C)c1ccc(S(=O)(=O)N[C@H]2CC[C@@H](n3cc(C(=O)N4CCCC4)nn3)CC2)cc1 do in these assays?
Vaccinia Venus: inactive; VACV mCherry inh: inactive

How did CC(=O)[C@H]1CCC2C3CC[C@H]4C[C@@H](O)CC[C@]4(C)C3CC[C@@]21C (some centres undefined) do in these assays?
Vaccinia Venus: inactive; HCMV antiviral: inactive; Marburg entry inh: inactive; VACV mCherry inh: inactive; HCV inh: inactive; Lassa entry inh: inactive

Results for C=C(C)CNC(=O)c1ccc2nc(Cc3ccc(OC)cc3)oc2c1 ?
Vaccinia Venus: inactive; HCMV antiviral: inactive; Marburg entry inh: inactive; VACV mCherry inh: inactive; HCV inh: inactive; Lassa entry inh: 6.31µM

What do the screens show for `Cc1nc(C(=O)NCCO)cc2c1[nH]c1ccccc12`?
HCMV antiviral: inactive; HCV inh: 11µM

What do the screens show for `Cc1ccc(/C=C/c2onc(C)c2S(=O)(=O)N2CCC(C(=O)Nc3ccc(OC(F)(F)F)cc3)CC2)cc1`?
Vaccinia Venus: inactive[7.34 µM]; HCMV antiviral: inconclusive; VACV mCherry inh: inactive[7.34 µM]; Lassa entry inh: inactive

What do the screens show for `Cc1ccc(C2C3=C(CC(C)(C)CC3=O)N=C3c4ccccc4C(=O)C32)cc1` (centres undefined)?
Vaccinia Venus: inactive; HCMV antiviral: -68; Marburg entry inh: inconclusive; VACV mCherry inh: inconclusive; HCV inh: inconclusive; Lassa entry inh: inconclusive

How did Cc1c2ccccc2c(C)c2c1ccc1ccccc12 do in these assays?
Vaccinia Venus: inactive; HCMV antiviral: inactive; VACV mCherry inh: inactive; HCV inh: 10µM

What do the screens show for `CC(C)CC(=O)NC(=S)Nc1ccc(N2CCN(C(=O)c3cccs3)CC2)cc1`?
Vaccinia Venus: inactive; HCMV antiviral: inactive; Marburg entry inh: inconclusive; VACV mCherry inh: inactive; HCV inh: inconclusive; Lassa entry inh: 5.6µM

What do the screens show for `O=C1/C(=C/c2cccnc2)SC(=S)N1CCc1ccccc1`?
HCMV antiviral: -71; HCV inh: inactive

What do the screens show for `CCOc1ccc(CC(=O)NCC(c2cccs2)S(=O)(=O)c2ccc(F)c(C)c2)cc1` (centres undefined)?
Vaccinia Venus: inactive; HCMV antiviral: inconclusive; VACV mCherry inh: inactive; Lassa entry inh: inconclusive

How did CC#CCN1c2ccccc2[C@]23CCC(=O)N(Cc4ccco4)C2=NC(C(=O)OC)=C(C(=O)OC)[C@H]13 do in these assays?
Marburg entry inh: inactive

How did O=C(N/N=C/c1ccc2c(c1)OCO2)c1ccc(COc2cccc3cccnc23)cc1 do in these assays?
Vaccinia Venus: inactive; HCMV antiviral: inactive; VACV mCherry inh: inactive; HCV inh: 13µM

What do the screens show for `c1ncc2snnc2n1`?
Vaccinia Venus: inactive; VACV mCherry inh: inactive

Results for Cc1ccc(NC(=O)Nc2c[nH]c(=O)[nH]c2=O)c(Cl)c1 ?
Vaccinia Venus: inactive; HCMV antiviral: inactive; VACV mCherry inh: inactive; Lassa entry inh: inactive

How did CCc1ccc(/C=C2\SC(=S)N(CCCC(=O)Nc3ccccn3)C2=O)cc1 do in these assays?
Vaccinia Venus: inactive; HCMV antiviral: -103; Marburg entry inh: inconclusive; HCV inh: inactive; Lassa entry inh: 11µM

Results for COc1cccc(-c2ccc(O)c(CNC(c3ccccc3)c3ccc(Cl)cc3)c2)n1 (centres undefined) ?
Vaccinia Venus: inactive; VACV mCherry inh: inactive

What do the screens show for `Cc1ccc(NC(=O)CSc2nnc(COc3ccc(C#N)cc3)n2-c2ccccc2)cc1C`?
Vaccinia Venus: inactive; HCMV antiviral: inactive; Marburg entry inh: 7.3µM; VACV mCherry inh: inactive; HCV inh: inconclusive; Lassa entry inh: inconclusive

How did CCCOc1ccccc1OCC(=O)Nc1ccc(S(=O)(=O)N2CCCCC2)cc1 do in these assays?
Vaccinia Venus: inactive; HCMV antiviral: inactive; Marburg entry inh: inconclusive; VACV mCherry inh: inactive; HCV inh: inconclusive; Lassa entry inh: inconclusive

What do the screens show for `COc1ccc(CNC(=O)COc2cc3c(c4oc(=O)cc(C)c24)CCC(C)(C)O3)cc1OC`?
Vaccinia Venus: inactive; HCMV antiviral: inactive; VACV mCherry inh: inactive; HCV inh: 6.31µM

Results for Cc1cc(C)c(/C=C/c2onc(C)c2S(=O)(=O)N2CCC(C(=O)NCC(C)c3ccccc3)CC2)c(C)c1 (centres undefined) ?
Vaccinia Venus: inactive[7.34 µM]; HCMV antiviral: inactive; VACV mCherry inh: inactive[7.34 µM]; Lassa entry inh: inconclusive

How did Cc1ccc(Sc2nc(C)c([N+](=O)[O-])c(C)c2C#N)cc1 do in these assays?
Vaccinia Venus: inactive; HCMV antiviral: -70; Marburg entry inh: inactive; VACV mCherry inh: inactive; HCV inh: inactive; Lassa entry inh: inactive

How did Nc1c(S(=O)(=O)c2cccs2)c2nc3ccccc3nc2n1/N=C/c1cccc(O)c1 do in these assays?
Vaccinia Venus: 11.2µM; HCMV antiviral: -102.7; Marburg entry inh: inconclusive; VACV mCherry inh: inconclusive; HCV inh: 7.94µM; Lassa entry inh: inconclusive

How did CCOc1cc(Br)c(COc2ccc(C)nc2[N+](=O)[O-])cc1OCC do in these assays?
Vaccinia Venus: inactive; HCMV antiviral: -90.4; Marburg entry inh: inconclusive; VACV mCherry inh: inactive; HCV inh: 8.91µM; Lassa entry inh: inconclusive

Results for COc1ccccc1Cn1nc(C(=O)O)c2ccccc2c1=O ?
Vaccinia Venus: inactive; HCMV antiviral: inactive; Marburg entry inh: inconclusive; VACV mCherry inh: inactive; HCV inh: inactive
